Reference: the supplement of paper PMC4466140

Tests used:
Experiment in all cases: SPOT peptide array binding signal intensity (averaged, normalized) (arbitrary units (background-subtracted, floor 0; scale differs between SH3 domains)); higher = stronger binding of the SH3 domain to the peptide
[1] = biological target: AgAbp1
How it was run: (§1)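 Spot intensities were captured after detection with anti-GST antibody, an HRP-linked anti-mouse secondary and luminol, and quantified with Genespotter. The probes were GST-fused SH3 domains from four yeast species, produced in E. coli BL21(DE3), purified on glutathione Sepharose and incubated at 10 μg/ml overnight at 4°C on cellulose-bound synthetic 15-mer peptides with cysteines replaced by serines. Binding signal is the normalized, background-subtracted spot intensity averaged over replicates, and its arbitrary units differ between domains.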

[2] = biological target: AgBbc1
How it was run: as §1

[3] = biological target: AgBem1-D1
How it was run: as §1

[4] = biological target: AgBzz1-D1
How it was run: as §1

[5] = biological target: AgBzz1-D2
How it was run: as §1

[6] = biological target: AgCyk3
How it was run: as §1

[7] = biological target: AgFus1
How it was run: as §1

[8] = biological target: AgHof1
How it was run: as §1

[9] = biological target: AgHse1
How it was run: as §1

[10] = biological target: AgLsb1
How it was run: as §1

[11] = biological target: AgLsb4
How it was run: as §1

[12] = biological target: AgMyo5
How it was run: as §1

[13] = biological target: AgNbp2
How it was run: as §1

[14] = biological target: AgRvs167
How it was run: as §1

[15] = biological target: AgSho1
How it was run: as §1

[16] = biological target: AgSla1-D1-D2
How it was run: as §1

[17] = biological target: AgSla1-D3
How it was run: as §1

[18] = biological target: CaAbp1-D1
How it was run: as §1

[19] = biological target: CaAbp1-D2
How it was run: as §1

[20] = biological target: CaBbc1
How it was run: as §1

[21] = biological target: CaBem1-D1
How it was run: as §1

[22] = biological target: CaBzz1-D1
How it was run: as §1

[23] = biological target: CaBzz1-D2
How it was run: as §1

[24] = biological target: CaCyk3
How it was run: as §1

[25] = biological target: CaFus1
How it was run: as §1

[26] = biological target: CaHof1
How it was run: as §1

[27] = biological target: CaHse1
How it was run: as §1

[28] = biological target: CaLsb1
How it was run: as §1

[29] = biological target: CaLsb4
How it was run: as §1

[30] = biological target: CaMyo5
How it was run: as §1

[31] = biological target: CaNbp2
How it was run: as §1

[32] = biological target: CaRvs167
How it was run: as §1

[33] = biological target: CaRvs167-3
How it was run: as §1

[34] = biological target: CaSho1
How it was run: as §1

[35] = biological target: CaSla1-D1-D2
How it was run: as §1

[36] = biological target: CaSla1-D3
How it was run: as §1

[37] = biological target: ScAbp1
How it was run: as §1

[38] = biological target: ScBbc1
How it was run: as §1

[39] = biological target: ScBem1-D1
How it was run: as §1

[40] = biological target: ScBzz1-D1
How it was run: as §1

[41] = biological target: ScBzz1-D2
How it was run: as §1

[42] = biological target: ScCyk3
How it was run: as §1

[43] = biological target: ScFus1
How it was run: as §1

[44] = biological target: ScHof1
How it was run: as §1

[45] = biological target: ScHse1
How it was run: as §1

[46] = biological target: ScLsb1
How it was run: as §1

[47] = biological target: ScLsb2
How it was run: as §1

[48] = biological target: ScLsb3
How it was run: as §1

[49] = biological target: ScLsb4
How it was run: as §1

[50] = biological target: ScMyo3
How it was run: as §1

[51] = biological target: ScMyo5
How it was run: as §1

[52] = biological target: ScNbp2
How it was run: as §1

[53] = biological target: ScPex13
How it was run: as §1

[54] = biological target: ScRvs167
How it was run: as §1

[55] = biological target: ScSho1
How it was run: as §1

[56] = biological target: ScSla1-D1-D2
How it was run: as §1

[57] = biological target: ScSla1-D3
How it was run: as §1

[58] = biological target: SpAbp1-D1
How it was run: as §1

[59] = biological target: SpBbc1
How it was run: as §1

[60] = biological target: SpBzz1-D1
How it was run: as §1

[61] = biological target: SpBzz1-D2
How it was run: as §1

[62] = biological target: SpCyk3
How it was run: as §1

[63] = biological target: SpHof1
How it was run: as §1

[64] = biological target: SpHof1-2
How it was run: as §1

[65] = biological target: SpHof1-3
How it was run: as §1

[66] = biological target: SpHse1
How it was run: as §1

[67] = biological target: SpLsb1
How it was run: as §1

[68] = biological target: SpLsb4
How it was run: as §1

[69] = biological target: SpMyo1
How it was run: as §1

[70] = biological target: SpNbp2
How it was run: as §1

[71] = biological target: SpPex13
How it was run: as §1

[72] = biological target: SpRvs167
How it was run: as §1

[73] = biological target: SpSla1-D1-D2
How it was run: as §1

[74] = biological target: SpSla1-D3
How it was run: as §1

Binder: NGRRRPKFRVQLSGN
- SPOT peptide array binding signal intensity [1]: 206
- SPOT peptide array binding signal intensity [2]: 71
- SPOT peptide array binding signal intensity [3]: 339
- SPOT peptide array binding signal intensity [4]: 84
- SPOT peptide array binding signal intensity [5]: 46
- SPOT peptide array binding signal intensity [6]: 5
- SPOT peptide array binding signal intensity [7]: 1440
- SPOT peptide array binding signal intensity [8]: 47.8
- SPOT peptide array binding signal intensity [9]: 1600
- SPOT peptide array binding signal intensity [10]: 16.5
- SPOT peptide array binding signal intensity [11]: 379
- SPOT peptide array binding signal intensity [12]: 1.5
- SPOT peptide array binding signal intensity [13]: 430
- SPOT peptide array binding signal intensity [14]: 9
- SPOT peptide array binding signal intensity [15]: 269
- SPOT peptide array binding signal intensity [16]: 462
- SPOT peptide array binding signal intensity [17]: 13
- SPOT peptide array binding signal intensity [18]: 596
- SPOT peptide array binding signal intensity [19]: 855
- SPOT peptide array binding signal intensity [20]: 134
- SPOT peptide array binding signal intensity [21]: 74.5
- SPOT peptide array binding signal intensity [22]: 185
- SPOT peptide array binding signal intensity [23]: 114
- SPOT peptide array binding signal intensity [24]: 33
- SPOT peptide array binding signal intensity [25]: 3650
- SPOT peptide array binding signal intensity [26]: 0.75
- SPOT peptide array binding signal intensity [27]: 202
- SPOT peptide array binding signal intensity [28]: 4
- SPOT peptide array binding signal intensity [29]: 238
- SPOT peptide array binding signal intensity [30]: 4
- SPOT peptide array binding signal intensity [31]: 762
- SPOT peptide array binding signal intensity [32]: 80.3
- SPOT peptide array binding signal intensity [33]: 232
- SPOT peptide array binding signal intensity [34]: 1190
- SPOT peptide array binding signal intensity [35]: 295
- SPOT peptide array binding signal intensity [36]: 84
- SPOT peptide array binding signal intensity [37]: 130
- SPOT peptide array binding signal intensity [38]: 28.8
- SPOT peptide array binding signal intensity [39]: 166
- SPOT peptide array binding signal intensity [40]: 41
- SPOT peptide array binding signal intensity [41]: 104
- SPOT peptide array binding signal intensity [42]: 131
- SPOT peptide array binding signal intensity [43]: 2430
- SPOT peptide array binding signal intensity [44]: 6.5
- SPOT peptide array binding signal intensity [45]: 3000
- SPOT peptide array binding signal intensity [46]: 6
- SPOT peptide array binding signal intensity [47]: 14
- SPOT peptide array binding signal intensity [48]: 719
- SPOT peptide array binding signal intensity [49]: 42.5
- SPOT peptide array binding signal intensity [50]: 1.5
- SPOT peptide array binding signal intensity [51]: 4.75
- SPOT peptide array binding signal intensity [52]: 489
- SPOT peptide array binding signal intensity [53]: 4
- SPOT peptide array binding signal intensity [54]: 52.7
- SPOT peptide array binding signal intensity [55]: 2060
- SPOT peptide array binding signal intensity [56]: 693
- SPOT peptide array binding signal intensity [57]: 6.5
- SPOT peptide array binding signal intensity [58]: 561
- SPOT peptide array binding signal intensity [59]: 13
- SPOT peptide array binding signal intensity [60]: 162
- SPOT peptide array binding signal intensity [61]: 0.75
- SPOT peptide array binding signal intensity [62]: 4
- SPOT peptide array binding signal intensity [63]: 269
- SPOT peptide array binding signal intensity [64]: 12.5
- SPOT peptide array binding signal intensity [65]: 788
- SPOT peptide array binding signal intensity [66]: 1140
- SPOT peptide array binding signal intensity [67]: 10.5
- SPOT peptide array binding signal intensity [68]: 294
- SPOT peptide array binding signal intensity [69]: 18.8
- SPOT peptide array binding signal intensity [70]: 1300
- SPOT peptide array binding signal intensity [71]: 62.5
- SPOT peptide array binding signal intensity [72]: 14.2
- SPOT peptide array binding signal intensity [73]: ≤ 0
- SPOT peptide array binding signal intensity [74]: 43
